Test results reported in the supplement of paper PMC8728848.
This is one part of a sample in which the strongest signals are shown more often than they occur.

Columns and labels:
Assay in all cases: glycan array binding signal (z-score within array); higher = stronger binding
Conditions in all cases: glycan notation: IUPAC condensed, linker removed; mutation: D57L
[1] = biological target: Fuc(a1-2)Gal(b1-3)GlcNAc(b1-2)Man(a1-3)[Fuc(a1-2)Gal(b1-3)GlcNAc(b1-2)Man(a1-6)]Man(b1-4)GlcNAc(b1-4)GlcNAc
Summary of the method: (§1)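 Arrays were curated from the Consortium for Functional Glycomics database, 3228 in total, and kept only where the protein sequence was available. Binding is expressed as a within-array Z-score. This score was averaged across arrays of the same protein sequence at different concentrations or buffers and across linkers, and negative values can be read as non-binding.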

[2] = biological target: Fuc(a1-2)Gal(b1-3)GlcNAc(b1-3)Gal(b1-4)Glc
Summary of the method: as §1

[3] = biological target: Fuc(a1-2)Gal(b1-3)GlcNAc(b1-3)[Gal(b1-4)GlcNAc(b1-6)]Gal(b1-4)Glc
Summary of the method: as §1

[4] = biological target: Fuc(a1-2)Gal(b1-3)GlcNAc(b1-3)[Neu5Ac(a2-6)Gal(b1-4)GlcNAc(b1-6)]Gal(b1-4)Glc
Summary of the method: as §1

[5] = biological target: Fuc(a1-2)Gal(b1-4)Fuc(a1-3)]GlcNAc(b1-2)Man(a1-3)[Fuc(a1-2)Gal(b1-4)[Fuc(a1-3)]GlcNAc(b1-2)Man(a1-6)]Man(b1-4)GlcNAc(b1-4)GlcNAc
Summary of the method: as §1

[6] = biological target: Fuc(a1-2)Gal3S(b1-4)GlcNAc
Summary of the method: as §1

[7] = biological target: Fuc(a1-2)Gal6S(b1-3)GlcNAc6S
Summary of the method: as §1

[8] = biological target: Fuc(a1-2)[Gal(a1-3)]Gal(b1-3)GalNAc(b1-3)Gal(a1-4)Gal(b1-4)Glc
Summary of the method: as §1

[9] = biological target: Fuc(a1-2)[Gal(a1-3)]Gal(b1-4)GlcNAc(b1-2)Man(a1-3)[Fuc(a1-2)[Gal(a1-3)]Gal(b1-4)GlcNAc(b1-2)Man(a1-6)]Man(b1-4)GlcNAc(b1-4)[Fuc(a1-6)]GlcNAc
Summary of the method: as §1

[10] = biological target: Fuc(a1-2)[Gal(a1-3)]Gal(b1-4)GlcNAc(b1-6)GalNAc
Summary of the method: as §1

[11] = biological target: Fuc(a1-3)[Gal3S(b1-4)]GlcNAc6S
Summary of the method: as §1

[12] = biological target: Gal(a1-3)GalNAc
Summary of the method: as §1

[13] = biological target: Gal(b1-3)GalNAc(b1-4)Gal(b1-4)Glc
Summary of the method: as §1

[14] = biological target: Gal(b1-3)GlcNAc(b1-3)Gal(b1-4)GlcNAc
Summary of the method: as §1

[15] = biological target: Gal(b1-3)[Fuc(a1-4)]GlcNAc(b1-2)Man(a1-3)[Gal(b1-3)[Fuc(a1-4)]GlcNAc(b1-2)Man(a1-6)]Man(b1-4)GlcNAc(b1-4)[Fuc(a1-6)]GlcNAc
Summary of the method: as §1

[16] = biological target: Gal(b1-4)GlcNAc(a1-6)Gal(b1-4)GlcNAc
Summary of the method: as §1

[17] = biological target: Gal(b1-4)GlcNAc(b1-2)Man(a1-3)[Man(a1-6)]Man(b1-4)GlcNAc(b1-4)GlcNAc
Summary of the method: as §1

[18] = biological target: Gal(b1-4)GlcNAc(b1-2)Man(a1-6)Man(b1-4)GlcNAc(b1-4)GlcNAc
Summary of the method: as §1

[19] = biological target: Gal(b1-4)GlcNAc(b1-3)Gal(b1-4)GlcNAc(b1-2)[Gal(b1-4)GlcNAc(b1-3)Gal(b1-4)GlcNAc(b1-6)]Man(a1-6)[Gal(b1-4)GlcNAc(b1-3)Gal(b1-4)GlcNAc(b1-2)Man(a1-3)]Man(b1-4)GlcNAc(b1-4)GlcNAc
Summary of the method: as §1

[20] = biological target: Gal(b1-4)GlcNAc(b1-3)Gal(b1-4)GlcNAc(b1-3)Gal(b1-4)GlcNAc(b1-2)Man(a1-3)[Gal(b1-4)GlcNAc(b1-3)Gal(b1-4)GlcNAc(b1-3)Gal(b1-4)GlcNAc(b1-2)Man(a1-6)]Man(b1-4)GlcNAc(b1-4)[Fuc(a1-6)]GlcNAc
Summary of the method: as §1

[21] = biological target: Gal(b1-4)GlcNAc(b1-3)Gal(b1-4)GlcNAc(b1-3)Gal(b1-4)GlcNAc(b1-3)Gal(b1-4)GlcNAc(b1-3)Gal(b1-4)GlcNAc(b1-2)Man(a1-3)[Gal(b1-4)GlcNAc(b1-3)Gal(b1-4)GlcNAc(b1-3)Gal(b1-4)GlcNAc(b1-3)Gal(b1-4)GlcNAc(b1-3)Gal(b1-4)GlcNAc(b1-2)Man(a1-6)]Man(b1-4)GlcNAc(b1-4)[Fuc(a1-6)]GlcNAc
Summary of the method: as §1

[22] = biological target: Gal(b1-4)GlcNAc(b1-3)[GlcNAc(b1-6)]Gal(b1-4)GlcNAc
Summary of the method: as §1

[23] = biological target: Gal3S(b1-3)GalNAc
Summary of the method: as §1

[24] = biological target: Gal3S6S(b1-4)GlcNAc6S
Summary of the method: as §1

[25] = biological target: Gal6S(b1-4)Glc
Summary of the method: as §1

[26] = biological target: Gal6S(b1-4)GlcNAc
Summary of the method: as §1

[27] = biological target: Glc(a1-6)Glc(a1-6)Glc
Summary of the method: as §1

[28] = biological target: Glc(a1-6)Glc(a1-6)Glc(a1-6)Glc
Summary of the method: as §1

[29] = biological target: GlcNAc(b1-2)[GlcNAc(b1-4)]Man(a1-3)[GlcNAc(b1-2)Man(a1-6)]Man(b1-4)GlcNAc(b1-4)GlcNAc
Summary of the method: as §1

B1: PNGase F (Flavobacterium meningosepticum) (protein)
chain: GIPAPADNTVNIKTFDKVKNAFGDGLSQSAEGTFTFPADVTAVKTIKMFIKNECPNKTCLEWDRYANVYVKNKTTGEWYEIGRFITPYWVGTEKLPRGLEIDVTDFKSLLSGNTELKIYTETWLAKGREYSVDFDIVYGTPDYKYSAVVPVVQYNKSSIDGVPYGKAHTLALKKNIQLPTNTEKAYLRTTISGWGHAKPYDAGSRGCAEWCFRTHTIAINNSNTFQHQLGALGCSANPINNQSPGNWTPDRAGWCPGMAVPTRIDVLNNSLIGSTFSYEYKFQNWTNNGTNGDAFYAISSFVIAKSNTPISAPVVTNLDPHHHHHH
- glycan array binding signal (z-score) [1]: 3.35
- glycan array binding signal (z-score) [2]: -0.517
- glycan array binding signal (z-score) [3]: 0.038
- glycan array binding signal (z-score) [4]: -0.604
- glycan array binding signal (z-score) [5]: 7.24
- glycan array binding signal (z-score) [6]: -0.942
- glycan array binding signal (z-score) [7]: 4.52
- glycan array binding signal (z-score) [8]: -0.247
- glycan array binding signal (z-score) [9]: 1.68
- glycan array binding signal (z-score) [10]: 1.12
- glycan array binding signal (z-score) [11]: -0.29
- glycan array binding signal (z-score) [12]: -0.507
- glycan array binding signal (z-score) [13]: -0.31
- glycan array binding signal (z-score) [14]: -0.079
- glycan array binding signal (z-score) [15]: 4.53
- glycan array binding signal (z-score) [16]: -1.25
- glycan array binding signal (z-score) [17]: 2.77
- glycan array binding signal (z-score) [18]: 0.974
- glycan array binding signal (z-score) [19]: 3.43
- glycan array binding signal (z-score) [20]: 0.367
- glycan array binding signal (z-score) [21]: 0.345
- glycan array binding signal (z-score) [22]: 3.02
- glycan array binding signal (z-score) [23]: -0.275
- glycan array binding signal (z-score) [24]: 3.81
- glycan array binding signal (z-score) [25]: 0.11
- glycan array binding signal (z-score) [26]: -0.941
- glycan array binding signal (z-score) [27]: 0.269
- glycan array binding signal (z-score) [28]: 1.14
- glycan array binding signal (z-score) [29]: -0.836
